Screening data as filed in PubChem.
An excerpt weighted towards active compounds, which were near 3.6% of everything screened.
MITF TRPM1 HTS = activators of MITF-driven TRPM1 promoter reporter, primary screen, cell-based, SK-MEL-5, luciferase, single point; activation, % at 12.5 µM; hit rate 0.75% among 300,000; SK-MEL-5 TRPM1-promoter luciferase, 24 h; % of positive control, neutral wells = 0; AID 588334, 2011;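 active = mean activation of at least 80% with every replicate also reaching 80%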;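 note: 0% = neutral control wells and 100% = parthenolide positive control wells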
APOBEC3A inh = APOBEC3A ssDNA deaminase inhibitors, primary screen, selectivity assay for APOBEC3G inhibitor project, biochemical, FAM/TAMRA oligo cleavage fluorescence | DNA dC->dU-editing enzyme APOBEC-3A (Homo sapiens), P31941 | hit rate 0.41% among 330,000 | inhibition, % at 20 µM | recombinant A3A, FAM/TAMRA ssDNA deamination fluorescence;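 active = at least 40% inhibition at 20 µM here, with at most 30% in a related deaminase screen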;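 note: plate controls were A3A with DMSO for no effect and wells lacking A3A enzyme for full effect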
Target sequence (P31941 whole entry, looked up): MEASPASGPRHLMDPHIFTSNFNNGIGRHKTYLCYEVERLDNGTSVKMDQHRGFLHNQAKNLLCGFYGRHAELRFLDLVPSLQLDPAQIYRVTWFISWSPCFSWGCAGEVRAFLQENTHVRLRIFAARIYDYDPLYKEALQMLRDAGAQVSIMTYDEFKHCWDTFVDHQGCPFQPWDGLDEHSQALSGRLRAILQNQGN
APOBEC3G inh = APOBEC3G DNA deaminase inhibitors, primary screen, biochemical, fluorescence, single-stranded DNA substrate, uHTS | DNA dC->dU-editing enzyme APOBEC-3G (Homo sapiens), Q9HC16 | recombinant A3G, ssDNA deamination FAM/TAMRA fluorescence | inhibition, % at 20 µM | hit rate 0.28% among 330,000 | AID 493012, 2011;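 active = inhibition of at least 40% at 20 µM, with no more than 30% in the related APOBEC3A deaminase screen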;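 note: plate controls were DMSO wells with A3G for no effect and wells lacking A3G enzyme for full effect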
PHOSPHO1 inh = PubChem AID 1565 | Phosphoethanolamine/phosphocholine phosphatase (Homo sapiens), Q8TCT1 | inhibition, % at 13.3 µM | hit rate 1.1% among 290,000 | recombinant PHOSPHO1, absorbance phosphatase assay; in the data active = inhibition above about 60%
Target sequence (Q8TCT1 whole entry, looked up): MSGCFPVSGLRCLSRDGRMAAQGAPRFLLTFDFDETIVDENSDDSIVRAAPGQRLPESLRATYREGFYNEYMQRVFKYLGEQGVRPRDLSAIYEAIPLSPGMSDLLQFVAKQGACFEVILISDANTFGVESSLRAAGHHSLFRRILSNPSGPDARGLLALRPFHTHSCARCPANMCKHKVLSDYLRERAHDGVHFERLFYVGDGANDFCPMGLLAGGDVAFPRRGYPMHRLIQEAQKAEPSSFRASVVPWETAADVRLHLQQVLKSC
Wnt bcat act = Wnt/beta-catenin pathway activators, primary screen, cell-based, plate reader, single point; AID 743398, 2014; activation, % at 9.35 µM; Wnt/beta-catenin reporter cell assay, activator; hit rate 1.2% among 300,000; in the data active = activation above about 30%, passing the limit was not always enough;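 note: 0% = neutral control wells and 100% = positive control wells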
esBAF inh = Bmi1 luciferase reporter increase in mESCs, primary screen, esBAF inhibitor project, mouse ES cells, Bmi1 luciferase knock-in, single point | hit rate 2% among 350,000 | AID 602393, 2012 | 24 h; 100% = twice the neutral-well signal | reporter increase, % at 12.5 µM; in the data active = activation above about 40%;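 note: 0% = median of the plate's neutral control wells and 100% = double that signal; a rise in the Bmi1 reporter signal indicates esBAF inhibition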
The depositor's hits bear a star; ? = inconclusive; . = not tested or not shown.

SMILES	MITF TRPM1 HTS	APOBEC3A inh	APOBEC3G inh	PHOSPHO1 inh	Wnt bcat act	esBAF inh
Cc1ccc2c(CN(C)Cc3ccccc3)cc(=O)oc2c1C	66	-4	-7	48	18	59*
Cc1ccc(-c2cnn(-c3ccccc3)c2N)cc1	36	-5	-9	28	43*	0
COc1ccc(/C=C/C(=O)Oc2cccc(/C=N/NC(=O)c3cccc(F)c3)c2)cc1	.	0	-4	50	.	45*
CCCOc1ccc2nc(C)c(CCC)c(SC(=N)N)c2c1	-15	-1	2	67*	2	.
CC(NS(=O)(=O)c1cccc(Cl)c1)C(=O)Nc1ccc(-c2nc3ccccc3s2)cc1 (stereo not given)	?	-3	-3	26	-1	22
Cc1cc(C)n(CC(O)COc2ccc(Cl)cc2)n1 (stereo not given)	.	-8	0	39	1	4
CC(C)Oc1ccc(C(=O)Nc2nc3ccccc3[nH]2)cc1	-81	0	-6	32	-4	-89
CC(C)c1cn(CC[C@@H]2CC[C@H](NC(=O)Nc3cc(Cl)cc(Cl)c3)[C@@H](CO)O2)nn1	.	.	.	.	.	-2
CCOc1ccc(NC(=O)NC2CC(=O)N(c3ccc(OC)cc3)C2)cc1 (stereo not given)	1	3	2	32	42*	-5
C[C@H](CO)N1C[C@H](C)[C@H](CN(C)Cc2ccc3c(c2)OCO3)Oc2ccc(NC(=O)CCC(F)(F)F)cc2CC1=O	.	.	.	.	.	-4
CSc1nc(-c2ccccc2)cn1-c1ccc(NC(C)=O)cc1	34	-1	-1	10	27	.
CS(=O)(=O)N1CCc2cc(C(=O)OCC(=O)c3ccccc3)ccc21	8	-2	-6	9	.	51*
C[C@@H]1CN([C@H](C)CO)C(=O)c2cc(NC(=O)CCCN(C)C)ccc2O[C@H]1CN(C)Cc1ccc(-c2ccccc2)cc1	.	.	.	.	.	3
Cc1ccc(NC(=O)c2ccc(NCc3ccc(F)cc3)nc2)cc1	0	-1	-9	-3	-1	2
CCc1ccccc1NC(=O)[C@@H]1CCC(=O)N1C1OC(=O)c2ccccc21 (stereo not given in full)	-4	-2	-5	-12	-1	0
O=C1/C(=C/N(C(=O)c2ccco2)c2ccc(Br)cc2)Sc2ccccc21	38	-4	-7	12	.	48*
CCc1nnc(NC(=O)CSc2ccc(-c3nc4ccccc4[nH]3)cn2)s1	87*	0	-7	35	.	?
CN(C)c1ccc(/C=N\NC(=O)c2cccc3cc[nH]c23)cc1	.	-4	-7	28	10	54*
C[C@@H]1CN([C@@H](C)CO)C(=O)c2cc(C3=CCCC3)cnc2O[C@H]1CN(C)C(=O)C1CCOCC1	.	.	.	.	.	2
Nc1c(-c2ccc(Cl)cc2)cnc2ncnn12	-8	0	-1	23	-1	-4
CCCC(=O)Nc1sc2c(c1C#N)CCCCC2	51	-1	-4	-1	2	85*
CC(CCn1cccn1)NC(=O)c1cc(COc2ccc(F)cc2F)on1 (stereo not given)	3	-1	0	32	-3	0
CS(=O)(=O)N1N=C(c2ccc(Br)cc2)CC1c1ccc2c(c1)OCO2 (stereo not given)	?	-2	-5	9	.	54*
Cc1ccc(C)c(-n2c(-c3ccncc3)n[nH]c2=S)c1	-4	-6	33	13	-1	.
COC(=O)c1c(-c2ccc(S(C)(=O)=O)cc2)sc2cc(OC)ccc12	58	-5	-8	.	?	45*
SMILES	MITF TRPM1 HTS	APOBEC3A inh	APOBEC3G inh	PHOSPHO1 inh	Wnt bcat act	esBAF inh
COc1ccc(-c2ccc3oc(-c4ccsc4)c(-c4ccc(Br)nc4)c3c2)cc1	.	-1	-5	.	.	.
COC(=O)c1ccc(N2CCCCC2)c(N)c1	88*	-3	-11	44	16	58*
CCC(=O)Nc1ccc2c(c1)C(=O)N(C)C[C@@H](OC)[C@H](C)CN(C(=O)c1cccnc1)[C@@H](C)CO2	.	.	.	.	.	0
C[C@H](CO)N1C[C@H](C)[C@@H](CN(C)Cc2ccccc2)Oc2ccc(NC(=O)CCCCCC(=O)Nc3ccccc3N)cc2CC1=O	.	.	.	.	.	5
CO[C@H]1CN(C)C(=O)c2cccc(C#N)c2OC[C@H]2O[C@@H](CC[C@H]2OC)CCN(C)C(=O)[C@H]1C	.	.	.	.	.	1
O=C(O)c1ccc(N=Nc2c(O)[nH]c3ccc(Br)cc23)cc1	46	4	-3	16	19	80*
